Reference: PubChem BioAssay AID1159580 (chemical genetic matrix, 2015)
“And” between values parts separate entries of the source, which are not always exact repeats. Equal entries are not always repeated. Among all 5,500 compounds or so, about 2,000 (36%) were called active. Roughly 18% stayed inconclusive and do not appear here. No stated cut-off is given here; in the data, active means normalized growth mostly below about 0.91 (no sharp cut-off); inconclusive means no clear call, values can overlap the other calls; inactive means mostly above about 0.92. Some of the results follow.

Assay: chemical genetic growth profiling, strain panel (AID 1159580);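 further: tested at 20 µM; growth read once vehicle control cultures reached saturation at 30 °C; 1 = growth at the plate median or of vehicle wells; lower values mean less growth of the strain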
Settings: S. cerevisiae deletion strains, growth OD

Measured: normalized growth

NC(=O)NCCCC(N)C(=O)O (configuration not stated)
inactive: locus YAL013W, strain DEP1, hits give low values 1.01 | locus YAL021C, strain ccr4, hits give low values 0.962 | locus YAL026C, strain drs2, hits give low values 1.01 | locus YAL030W, strain snc1, hits give low values 1.01 | locus YBL061C, strain skt5, hits give low values 1.01 | locus YBR009C, strain hhf1, hits give low values 1.05 | locus YBR021W, strain FUR4, hits give low values 1.01 | locus YBR023C, strain chs3, hits give low values 1.01 | locus YBR171W, strain sec66, hits give low values 0.99 | locus YBR229C, strain ROT2, hits give low values 1.01 | locus YBR231C, strain swc5, hits give low values 1.03 | locus YBR279W, strain paf1, hits give low values 1.01 | locus YCL011C, strain gbp2, hits give low values 0.996 | locus YCL016C, strain dcc1, hits give low values 1 | locus YCL029C, strain bik1, hits give low values 0.998 | locus YCL061C, strain MRC1, hits give low values 0.992 | locus YCL069W, strain vba3, hits give low values 0.996 | locus YCR088W, strain abp1, hits give low values 0.995 | locus YDL005C, strain med2, hits give low values 0.996 | locus YDL035C, strain GPR1, hits give low values 1.03 | locus YDL040C, strain nat1, hits give low values 1 | locus YDL074C, strain BRE1, hits give low values 1.06 | locus YDL101C, strain DUN1, hits give low values 1.03 | locus YDL134C, strain PPH21, hits give low values 1.02 | locus YDL185W, strain tfp1, hits give low values 0.994 | locus YDL192W, strain arf1, hits give low values 0.993 | locus YDR001C, strain nth1, hits give low values 0.989 | locus YDR069C, strain doa4, hits give low values 1.02 | locus YDR101C, strain arx1, hits give low values 0.988 | locus YDR137W, strain rgp1, hits give low values 0.986 | locus YDR150W, strain NUM1, hits give low values 1.02 | locus YDR159W, strain sac3, hits give low values 1.04 | locus YDR162C, strain NBP2, hits give low values 1.04 | locus YDR195W, strain ref2 1.02 | locus YDR297W, strain sur2, hits give low values 1.01 | locus YDR318W, strain mcm21, hits give low values 0.983 | locus YDR334W, strain swr1, hits give low values 0.982 | locus YDR335W, strain msn5, hits give low values 0.993 | locus YDR388W, hits give low values 0.992 | locus YDR392W, strain spt3, hits give low values 0.96 | locus YDR502C, strain sam2, hits give low values 0.993 | locus YEL003W, strain gim4, hits give low values 0.994 | locus YEL037C, strain rad23, hits give low values 0.995 | locus YEL061C, strain CIN8 (second series), hits give low values 0.999 | locus YEL061C, strain CIN8, hits give low values 1.01 | locus YER015W, strain faa2, hits give low values 1 | locus YER016W, strain bim1, hits give low values 1.01 | locus YER110C, hits give low values 0.988 | locus YER111C, strain swi4, hits give low values 1 | locus YER155C, strain BEM2 (second series), hits give low values 1.04 | locus YER155C, strain BEM2, hits give low values 1.01 | locus YER167W, strain BCK2, hits give low values 1.04 | locus YFR010W, strain ubp6, hits give low values 0.982 | locus YGL078C, strain dbp3, hits give low values 1 | locus YGL086W, strain mad1, hits give low values 0.997 | locus YGL167C, strain pmr1, hits give low values 1.03 | locus YGL173C, strain kem1, hits give low values 1 | locus YGL227W, strain vid30, hits give low values 0.998 | locus YGL240W, strain doc1, hits give low values 1.07 | locus YGL248W, strain PDE1, hits give low values 1.01 | locus YGL253W, strain hxk2, hits give low values 1 | locus YGR078C, strain PAC10, hits give low values 1.05 | locus YGR135W, strain pre9, hits give low values 1 | locus YGR229C, strain SMI1, hits give low values 1.02 | locus YGR252W, strain gcn5, hits give low values 0.98 | locus YHR013C, strain ard1, hits give low values 1.01 | locus YHR027C, strain rpn1, hits give low values 0.997 | locus YHR030C, strain SLT2, hits give low values 1.01 | locus YHR079C, strain IRE1 (second series), hits give low values 0.977 | locus YHR079C, strain IRE1, hits give low values 0.992 | locus YHR094C, strain hxt1, hits give low values 0.995 | locus YHR129C, strain ARP1, hits give low values 1.04 | locus YHR142W, strain chs7, hits give low values 0.93 | locus YHR200W, strain rpn10, hits give low values 0.994 | locus YIL066C, strain RNR3, hits give low values 1.02 | locus YIL073C, strain SPO22, hits give low values 1.01 | locus YIL125W, strain kgd1, hits give low values 0.987 | locus YIR030C, strain dcg1, hits give low values 0.993 | locus YJL092W, strain hpr5, hits give low values 0.979 | locus YJL095W, strain BCK1 (second series), hits give low values 1.01 | locus YJL095W, strain BCK1, hits give low values 1.05 and 1.01 | locus YJL115W, strain asf1, hits give low values 0.988 | locus YJL129C, strain trk1, hits give low values 0.973 | locus YJL134W, strain LCB3, hits give low values 1.01 | locus YJL154C, strain vps35, hits give low values 0.997 | locus YJL164C, strain tpk1, hits give low values 0.981 | locus YJL166W, strain qcr8, hits give low values 1.01 | locus YJL168C, strain set2, hits give low values 1 | locus YJL187C, strain SWE1 (second series), hits give low values 1.02 | locus YJL187C, strain SWE1, hits give low values 1 | locus YJR043C, strain POL32, hits give low values 1.03 | locus YJR066W, strain TOR1, hits give low values 0.964
